# Source: PubChem BioAssay AID504652 (National Center for Advancing Translational Sciences (NCATS), 2011)
# “And” between values parts separate entries of the source, which are not always exact repeats. Identical values can stand only once. The whole screen tested about 360,000 compounds, of which about 11,000 (3.1%) were called active. The sample holds actives, similar compounds and a random draw of the others, so the mix is not that of the screen. Rule as the data show it: active = activity change below about -30%; inactive = the rest.
# Molecular target: D(1A) dopamine receptor (Homo sapiens) (UniProt P21728)
# Sequence (P21728 whole entry, looked up): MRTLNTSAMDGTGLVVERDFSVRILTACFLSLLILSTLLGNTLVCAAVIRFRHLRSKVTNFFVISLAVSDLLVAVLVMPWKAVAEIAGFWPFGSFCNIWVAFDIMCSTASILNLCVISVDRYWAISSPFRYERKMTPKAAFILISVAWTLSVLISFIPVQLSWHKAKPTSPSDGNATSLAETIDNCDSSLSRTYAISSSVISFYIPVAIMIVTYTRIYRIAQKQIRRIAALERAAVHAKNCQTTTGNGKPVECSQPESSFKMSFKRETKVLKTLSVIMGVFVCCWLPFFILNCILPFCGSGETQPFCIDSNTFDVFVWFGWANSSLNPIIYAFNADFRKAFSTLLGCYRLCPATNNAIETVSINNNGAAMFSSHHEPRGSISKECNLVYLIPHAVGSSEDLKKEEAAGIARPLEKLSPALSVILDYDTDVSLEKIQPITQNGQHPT
# Assay: Antagonist of Human D 1 Dopamine Receptor: qHTS
# Conditions: HEK293 TREx D1 cells, calcium flux, dopamine EC80; at 10 µM; stronger effect = lower value
# How it was run: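 Tetracycline-induced HEK293 T-REx cells with force-coupled D1 receptor were loaded with a no-wash calcium dye. Compound was added after a 10 s baseline and read kinetically for 180 s; EC80 dopamine was then added and calcium flux followed another 180 s.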
# % is scaled to controls: 0 for no effect and ±100 for the full control effect.
row,Compound,"activity change, negative = inhibition"
1,CC(=O)N[C@@H](C)C(=O)N1CCC(n2nccc2NC(=O)CCCc2ccccc2)CC1,-35.7% (active)
2,CCOC(=O)c1c(C)c(C(=O)NCCc2ccc(S(N)(=O)=O)cc2)c(C)n1CC,-3.79% (inactive)
3,O=S(=O)(c1ccc(C2CCCCC2)cc1)N1CCN(c2ccc(Cl)c(Cl)c2)CC1,14.7% (inactive)
4,Cc1cc(C)cc(NS(=O)(=O)c2ccc(-c3cc(C)no3)s2)c1,-9.8% (inactive)
5,CCOc1ccc(C(=O)NC(=S)Nc2ccc(N3CCOCC3)c(Cl)c2)cc1[N+](=O)[O-],-18.8% (inactive)
6,CCC(=O)N1CCc2cc(Br)cc(S(=O)(=O)Nc3ccc(C)cc3C)c21,2.58% (inactive)
7,Cc1ccc(NC(=O)NC(=O)c2ccccc2)cc1F,-1.14% (inactive)
8,CCOc1ccc(-n2c(C)nc3c(cnn3-c3ccc(C)cc3)c2=O)cc1,10.9% (inactive)
9,O=S(=O)(c1cccc(-c2nnc3n2CCCCC3)c1)N1CCOCC1,2.28% (inactive)
10,CCOc1ccccc1CNS(=O)(=O)c1cc(-c2cc(C)no2)ccc1C,50.5% (inactive)
11,CCCOc1ccc(NC(=O)CC2C(=O)N(c3ccccc3)C(=O)N2Cc2ccco2)cc1 (centres undefined),-3.01% (inactive)
12,CC(=O)c1cc(C#N)c(SCC(=O)Nc2nccs2)nc1C,2.32% (inactive)
13,O=C1C(F)N([S+](=O)([O-])c2ccc3c(c2)OCCO3)CCN1[S+](=O)([O-])c1c(F)cccc1F (centres undefined),-5.38% (inactive)
14,CCOc1ccc(N(CC(=O)NC2CCCCCC2)S(=O)(=O)c2c(C)[nH]c(=O)[nH]c2=O)cc1,7.77% (inactive)
15,COc1cc(NC(=O)Cn2nc(-c3ccc(C)c(C)c3)ccc2=O)cc(OC)c1,-2.73% (inactive)
16,CN(C)c1cc(-c2ccc(F)cc2)oc(=O)c1Cl,-37.9% (active)
17,Cc1ccc(S(=O)(=O)CCC(=O)Nc2nnc(CC(C)C)s2)cc1,6.37% (inactive)
18,COc1ccccc1-c1cc2nc(C)c(CCC(=O)NC3CCCCC3)c(C)n2n1,2.22% (inactive)
19,O=C(Nc1ccc([N+](=O)[O-])cc1)C1CC12CCC2 (centres undefined),-56.8% (active)
20,COC(=O)C1=CN(Cc2ccc(OC)cc2)C=C(C(=O)OC)C1c1ccc(O)c(OC)c1,11.1% (inactive)
21,CN(C)c1ccc(/C=C/C(=O)c2ccc(O)cc2)cc1[N+](=O)[O-],-31.2% (active)

row,Compound,"activity change, negative = inhibition"
1,COc1ccc(CCNC(=O)c2ccc(-n3c(C)cc4c3CCCC4)cc2)cc1OC,-15.3% (inactive)
2,CC(=O)Cc1nsc(NC(=O)c2ccc(COc3ccc(C)cc3)o2)n1,-39.7% (active)
3,CCOC(=O)c1nnn2c1nc(N1CCN(c3ccccc3)CC1)c1ccccc12,-35.4% (active)
4,Cc1c(C(=O)N2CCCC2)oc2c1-c1nn(CC(=O)NCc3ccc(OC(C)C)cc3)cc1CC2,-7.55% (inactive)
5,Cc1ccc(NC(=O)c2cccc(S(=O)(=O)N3CCCc4ccccc43)c2)nc1,3.95% (inactive)
6,COc1cc(C(=O)N2CCN(C/C=C/c3ccccc3)CC2)cc(OC)c1C,6.67% (inactive)
7,COc1ccccc1NC(=O)CCC(=O)N1CC(C)Oc2ccc(C)cc21 (centres undefined),7.34% (inactive) and 2.65% (inactive)
8,CCCCNC(=O)c1onc(CSc2cccc(OC)c2)c1C(=O)O,-73.2% (active)
9,CC(C)c1ccc2c(c1)c(SC(C)(C)C)c(CC(C)(C)C(=O)O)n2Cc1ccc(Cl)cc1,-36.5% (active) and -38.2% (active)
10,CC(=O)Nc1ccc(S(=O)(=O)Oc2ccc(Br)cc2C(=S)N2CCOCC2)cc1,0.681% (inactive)
11,O=C(CCc1cn(Cc2ccc(F)cc2)c2ccccc12)NC1CCCCC1,-2.06% (inactive)
12,NS(=O)(=O)c1ccc(CCNC(=S)Nc2ccc(S(N)(=O)=O)cc2)cc1,-10.1% (inactive)
13,O=C(NC1CCN(Cc2ccccc2)CC1)c1cc(Br)c(Br)[nH]1,-71.3% (active)
14,O=C(Nc1ccccc1)c1nnsc1S(=O)(=O)c1ccc(Cl)cc1,-31.4% (active)
15,Cc1cccc(NC(=O)Cn2c(=O)n(Cc3ccccc3)c(=O)c3c(C)c(C)sc32)c1,-0.708% (inactive)
16,CCc1ccc2oc(-c3ccc(C)c(NC(=O)/C=C/c4ccco4)c3)nc2c1,-0.213% (inactive)
17,CCOC(=O)c1c(NC(=O)COc2cc(C)ccc2C(C)C)sc(C)c1C,8.46% (inactive)
18,CCCOn1c(-n2nc(C)cc2C)nc2ccccc2c1=O,-4.18% (inactive)
19,CCC(C)NC(=O)c1ccc(N2CCC3(CC2)OCCO3)c([N+](=O)[O-])c1 (centres undefined),-7.67% (inactive)
20,CSc1ccccc1C(=O)Nc1cccc(C(C)=O)c1,-13.7% (inactive)
21,Cc1ccc(CNS(=O)(=O)c2ccc(C(=O)N(C)C)s2)cc1,5.34% (inactive)

row,Compound,"activity change, negative = inhibition"
1,Cc1nc(SCCOc2ccc(Cl)cc2)[nH]c(=O)c1Cc1ccccc1,-8.51% (inactive)
2,COc1cccc(COc2ccc(N(C)S(=O)(=O)c3ccccc3)cc2)c1,-1.51% (inactive)
3,COc1cccc(-c2nc(CS(=O)(=O)CC(=O)N3CCN(c4cc(C)ccc4C)CC3)c(C)o2)c1,-16.9% (inactive)
4,O=C(COC(=O)Cc1ccccc1F)NCCc1ccccc1,-27% (inactive)
5,COC(=O)c1ccc(NC(=O)Nc2ccc(C)cc2)cc1,-35.1% (active)
6,Cc1nn(CCOc2ccccc2)c(=O)n1-c1ccccc1F,-11.9% (inactive)
7,COc1ccc(NC(=O)NCc2ccc3c(c2)OCO3)c(OC)c1,2.8% (inactive)
8,CCOc1ccc(CCNC(=O)c2cc3c(=O)n(C)c4ccccc4c3n2C)cc1,-46.8% (active)
9,O=C(Nc1ccc([N+](=O)[O-])cc1)C1(c2ccccc2)CCOCC1,-11.2% (inactive)
10,Cc1nn(C)cc1CNC(=O)Nc1ccc(Cl)cc1,5.45% (inactive)
11,CCOC(=O)NNc1cc(C(F)(F)F)ccn1,-4.5% (inactive)
12,O=C(O)CC/C(=C\c1cc2c(cc1Br)OCO2)c1nc2ccccc2s1,-6.84% (inactive)
13,O=S(=O)(c1ccc2c(c1)OCCO2)N1CCN(S(=O)(=O)c2cc(F)ccc2F)CC1,-3.7% (inactive)
14,Cc1ccc(Nc2nc3ccccc3nc2-n2nc(C)cc2C)c(Cl)c1,6.62% (inactive)
15,Cc1ccc2nc(N3CCN(c4cccc(Cl)c4)CC3)c3nnnn3c2c1,-5.5% (inactive)
16,COc1cc(CNCCSc2nnnn2C)ccc1OCc1c(F)cccc1Cl,-17.9% (inactive)
17,COc1cc(Br)cc2cc(S(=O)(=O)c3ccccc3)c(=O)oc12,-1.47% (inactive)
18,Cc1ccc(N(C)C(=O)C2CCN(S(=O)(=O)c3ccc4c(c3)CCCN4C(=O)C3CCC3)CC2)cc1,10.1% (inactive)
19,COc1cccc(CNCCc2c[nH]c3ccccc23)c1OCc1ccccc1F,-35.2% (active)
20,Cc1c(NC(=S)NCc2ccc(F)cc2)cccc1[N+](=O)[O-],-31.5% (active)
21,CCOC(=O)c1c(NC(=O)C(C)Sc2c[nH]c3ccccc23)sc2c1CCC2 (centres undefined),4.04% (inactive)

row,Compound,"activity change, negative = inhibition"
1,CN(C(=O)CSc1nc2ccccc2n1Cc1ccccc1C#N)c1ccccc1,5.88% (inactive)
2,COc1ccccc1OCc1ccc(C(=O)NC(C)c2ccccc2)o1 (centres undefined),10.5% (inactive)
3,CCOC(=O)c1scc(-c2ccccc2)c1S(=O)(=O)Nc1ccccc1F,-3.82% (inactive)
4,O=C1C=C(c2ccc(Cl)cc2)C(=O)N1Nc1ccccc1,-47.7% (active)
5,CC(=O)N(OCc1ccc(OC(C)C)c(Cl)c1)C(C)=O,-4.21% (inactive)
6,COc1cccc(CNC(=O)c2ccc3c(c2)N(Cc2ccc(C(F)(F)F)cc2)C(=O)c2ccccc2S3)c1OC,-2.43% (inactive)
7,Cc1nc2ccc(C(=O)N(C)CC3CCCN(CCc4ccc(Cl)cc4)C3)cc2[nH]1 (centres undefined),-13.3% (inactive)
8,CCC(=O)N1CCc2cc(Br)cc(S(=O)(=O)NCc3ccc(Cl)cc3)c21,4.98% (inactive)
9,O=C(CSc1ncn[nH]1)Nc1nc(-c2cccc([N+](=O)[O-])c2)cs1,-1.2% (inactive)
10,Cc1cccc(NC(=O)N2CCC(CN3CCc4ccccc4C3)CC2)c1C,3.23% (inactive)
11,CCOC(=O)c1nnn2c3ccccc3c(=O)n(C)c12,-10.2% (inactive)
12,CCOc1ccccc1CNC(=O)C1CCCN(S(=O)(=O)c2ccc3c(ccn3C)c2)C1 (centres undefined),-27.8% (inactive)
13,CCN(CC)CCN(C(=O)c1ccc(N2C(=O)CCC2=O)cc1)c1nc2cc3c(cc2s1)OCO3,6.3% (inactive)
14,COc1ccc(-c2nn(CC(=O)NC3CCCC3)c3c2cnc2ccc(F)cc23)cc1,-17.2% (inactive)
15,Cc1ccc(NC(=O)NC(C)c2c(-n3cccc3)sc(C)c2C)c(C)c1 (centres undefined),-16% (inactive)
16,Cn1nnnc1Sc1ncnc2scc(-c3ccccc3[N+](=O)[O-])c12,-0.145% (inactive)
17,CCOC(=O)C(=CNNc1ccsc1C(=O)OC)C(=O)OCC,12.1% (inactive)
18,Fc1ccc(-c2nn(-c3ccccc3Cl)c3c2cnc2ccccc23)cc1,15% (inactive)
19,COc1ccc(NC(=O)C2=CC(c3ccc(OC)c(OC)c3)=NS(=O)(=O)N2C)cc1,-44.8% (active)
20,Cn1c(COc2ccccc2C(C)(C)C)nc2ccccc21,-65.7% (active)
21,COc1ccc(-c2nc(SCC(=O)N3CCCCC3C)n[nH]2)cc1 (centres undefined),9.65% (inactive)
